For 30 compounds, displacement results are on record in PubChem BioAssay AID1240 (Sanford-Burnham Center for Chemical Genomics, 2008).

Screen size: about 50,000 compounds; about 800 (1.6%) showed an effect of 50% or more. This is one part of a sample in which strong results are shown more often than they occur.

Sequence of Bcl-2-like protein 10 (Homo sapiens) (Q9HD36 whole entry, looked up): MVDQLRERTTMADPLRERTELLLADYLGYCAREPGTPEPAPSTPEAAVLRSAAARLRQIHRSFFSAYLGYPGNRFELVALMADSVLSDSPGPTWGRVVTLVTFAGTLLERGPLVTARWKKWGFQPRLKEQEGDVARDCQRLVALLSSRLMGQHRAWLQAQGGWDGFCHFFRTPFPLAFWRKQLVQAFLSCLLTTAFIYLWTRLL

The test has as its target Bcl-2-like protein 10 (Homo sapiens) (UniProt Q9HD36). The test can be described thus: TR3 peptide-Bcl-B binding displacers, biochemical primary FP assay, phenotype converters (AID 1240).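 Also: 0% = Bcl-B with tracer peptide and DMSO and 100% = tracer peptide lacking Bcl-B.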 The conditions noted are these: GST-Bcl-B / FITC-TR3 peptide fluorescence polarization; stronger effect = higher value; compound at 3.75 mg/L. Background: Polarisation of emitted light reports the rotation of a fluorescent probe.
On to `CC(=O)c1ccc(NC(=O)C2CC(=O)N(C3CCCCC3)C2)cc1` (stereo not given), for which the displacement was 11.1%.
As for `COc1cc(/C=N/N2C(=O)c3ccccc3C2=O)c([N+](=O)[O-])cc1OC`, the figure is -1.8%; as for `O=C1CCCC2=C1C(c1ccc([N+](=O)[O-])cc1)C1=C(CCCC1=O)N2c1ccc(Cl)cc1`, 17.8%.
On to `CCOC(=O)/C(C#N)=C/c1ccc(OCc2c(C)no[n+]2[O-])cc1`, for which the displacement is -1.9%.
As to `Nc1nc(SCc2ccc(Cl)cc2)nc2sc3c(c12)CCN(Cc1ccccc1)C3`, the displacement was determined as 16.8%.
As for `CCOc1ccc2ccc(OCC)c(/C=C3/SC(=S)NC3=O)c2c1`, the figure is -0.8%.
As for `CCc1ccc(NC(=O)C2CC(=O)N=C(N)S2)cc1` (stereo not given), the figure is -2.4%; as for `O=C(O)CCN1C(=O)/C(=C/c2cn(-c3ccccc3)nc2-c2cccs2)SC1=S`, -14.1%; as for `O=C(/C=C/c1ccc(-c2ccc(Br)cc2)o1)c1ccc([N+](=O)[O-])cc1`, -1.7%.
As for `COc1ccc(CC(=O)O/N=C(\N)Cc2ccc([N+](=O)[O-])cc2)cc1OC`, the figure is 14.2%.
Consider `C=CCN1C(=O)/C(=C\c2ccc(C(=O)OC)cc2)C(C(=O)OC)=C1C`, for which the displacement was -14.5%.
Consider `Cc1cc(Nc2ccccc2)nn1C(=O)c1ccc(Cl)cc1`, for which the displacement is -10.9%.
Regarding `N#C/C(=C\c1ccc(-c2ccc(Cl)cc2)o1)c1ccccc1`, the displacement was found to be 130%.
Regarding `Cc1ccc(C(=O)O)cc1-n1c(C)ccc1C`, the displacement is 83.2%.
As for `CC(=O)NCCN=Cc1c(O)[nH]c2ccccc12`, the displacement was 14%.
As for `O=C1NC(=O)N(c2ccc(Br)cc2)C(=O)/C1=C/c1ccc(-c2cccc([N+](=O)[O-])c2)o1`, the figure is 138%.
As for `COc1ccccc1C1=N/C(=C\c2ccc([N+](=O)[O-])cc2)C(=O)O1`, the figure is 27.4%; as for `O=C1NC(=Nc2cccc(O)c2)S/C1=C\c1ccc(F)cc1`, 75.8%; as for `COc1ccc(/C=C2/SC(NC(C)=O)=NC2=O)c(OC)c1`, 133%.
As for `Cc1cc(C)c2nc3s/c(=C\c4ccc(-c5cc([N+](=O)[O-])c(C)cc5C)o4)c(=O)n3c2c1`, the figure is -20.8%.
As for `CCc1cc(C)cc(OCCOc2ccccc2/C=C2/SC(=S)N(C)C2=O)c1`, the displacement was 2.3%.
As for `O=C(N/N=C/c1ccc(Cl)c(Cl)c1)C1CC(=O)N(c2ccccc2)C1` (stereo not given), the figure is -9.3%.
As for `COc1ccc(CCNC(=O)C(=O)Nc2ccc3c(c2)OCCO3)cc1OC`, the displacement came to 3.4%.
As for `CCOC(=O)C(=O)Nc1nc(C23CC4CC(CC(C4)C2)C3)cs1`, the figure is 3.2%; as for `O=C(c1ccccc1Cl)N1CCN(c2c(Cl)cccc2[N+](=O)[O-])CC1`, 8.5%; as for `Oc1c(Br)cc2oc3c(c2c1/C=N/c1ncn[nH]1)CCCC3`, 8.5%.
As for `O=C1/C(=C/c2cn(-c3ccccc3)nc2-c2cccs2)SC(=S)N1C1CCS(=O)(=O)C1` (stereo not given), the figure is 100%; as for `C=CCc1cccc2cc(C(=O)Nc3ccc(OCC)cc3)c(=O)oc12`, 53.1%.
As for `Cc1cc(C)c2oc(-c3ccc(C)c(NC(=O)c4ccc(Br)o4)c3)nc2c1`, the figure is -3.8%; as for `O=C(Nc1ccc2oc(-c3ccncc3)nc2c1)c1ccncc1`, 28.9%.
